About 83,000 compounds went through this panel and 20% of them were active in at least one assay; those are over-represented in the sample as a whole.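 For each line, cells grew in 96-well plates with the test compound present at a single concentration for 48 hours.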 Calls of active or inactive are those of the source. Rule for the calls: active = growth percent below 10; inactive = the rest.

The results in this text go back to PubChem BioAssay (NCI).

For the assay, the system named is MDA-MB-468 breast. Put plainly: NCI-60 one-dose screen, 48 h (100 = growth as untreated, 0 = no growth, -100 = all killed). Particulars: 10 µM unless noted.
Turning to `CNC(=O)c1cc(-n2ccc3cc(NC(=O)c4ccc(N5CCOCC5)c(C(F)(F)F)c4)ccc32)ccn1`, the growth is 71.6% (inactive).

For the compound `CCCCCC#CC(=O)O`, the growth was 108% (inactive). As for `Cc1ccc(S(=O)(=O)N/N=C2\CC3CCC2C3)cc1` (stereo not drawn), the growth was 110% (inactive).
